Reference: PubChem BioAssay (Tox21)
Results filed as inconclusive are left out. Entries that show only a call come without a potency. Unmarked numbers belong to inactive results. Activity calls are given as the source filed them. Calls follow the shape of the dose curve; as a rule, active = well fitted cell-killing curve with a large enough effect in the repeat runs; inconclusive = weak or mixed curves, or effect the other way; inactive = flat fitted curve, though single readings scatter.
Potency is read from the fitted curve at half-maximal effect.

Assay: qHTS assay to identify small molecule antagonists of the constitutive androstane receptor (CAR) signaling pathway - cell viability counter screen (AID 1224837); also: nearly all actives have a fitted effect of over 45% in size
Conditions: HepG2-CYP2B6-hCAR viability, CellTiter-Fluor, 23 h, co-treated with 50 nM CITCO; series mostly up to 92.4 µM
Source text: National Center for Advancing Translational Sciences [NCATS]
NIH Chemical Genomics Center [NCGC]
U.S. Environmental Protection Agency [EPA]
National Institutes of Environmental Health Sciences [NIEHS]
National Toxicology Program [NTP]
U.S. Food and Drug Administration [FDA]
The constitutive androstane receptor (CAR) is a nuclear receptor which regulates multiple drug metabolizing enzymes (DMEs) and transporters. Activating CAR will generally increase the transcription and subsequent translation of CYP2B6 and CYP3A4. These two DMEs represent about 50% of the drug metabolizing potential in the body. When CAR is deactivated, the metabolizing potential in the body will decrease, subsequently increasing the toxicity in the body or lowering the therapeutic potential of a pro-drug. Recently, there have also been studies performed indicating CARs role in energy metabolism and cancer therapy. Therefore, inhibiting CARs activity could have a potential effect on diabetes and cancer. Identifying environmental toxins and compounds which modulate CAR, through the use of the Tox21 10K compound collection, will be an important step in determining the toxicity and potential therapeutic effects these factors will have on the human body. To differentiate true CAR antagonists from cytotoxic substances, the assay is multiplexed with a cell viability assay.
Tox21 Assay Protocol Summary:
A double-stable (hCAR and CYP2B6-2.2kb) transfected cell line, derived from human hepatoma (HepG2) cells, was utilized for the duration of the quantitative high-throughput screens. The HepG2-CYP2B6-hCAR cells were dispensed at 2500 cells/4 uL/well in 1536-well white solid bottom plates using a Multidrop Combi. After the assay plates were incubated at 37 C/5% CO2 for 4 hrs, 23 nL of compounds at 15 concentrations (from 5-48 columns) or positive control (from 1 to 4 columns) were transferred to the assay plates using a Pintool station. One uL of CITCO (final concentration = 50 nM) was added, using a Flying Reagent Dispenser, inside each well. After a 23 hr incubation period at 37 C/5% CO2, 1 uL of CellTiter-Fluor reagent was added into each well of the assay plates using a Flying Reagent Dispenser. The fluorescence intensity in the plates was then measured using a ViewLux plate reader.
For C=CCCCCCCC=C, the Potency was “inactive”. For CCC1(c2cnc[nH]2)Cc2ccccc2C1, the Potency was “inactive”. In the case of COC(=O)CC#N, the Potency was “inactive”. For CNCC[C@H](Oc1cccc2ccccc12)c1cccs1, the Potency was 26.6 µM (active). With CCc1cccc(CC)c1N(COC)C(=O)CS(=O)(=O)O the Potency was “inactive”. With C[C@@]12C(=O)OC(=O)[C@]1(C)C1CCC2O1 the Potency was 1.33 µM (active). In the case of CC1=C(/C=C/C(C)=C/C=C/C(C)=C/C(=O)Nc2ccc(O)cc2)C(C)(C)CCC1, the Potency was 29.8 µM (active). In the case of COc1cc(C(C)C)c2c(c1)S(=O)(=O)N(COc1cc(=O)n3cccc(OCCN4CCCCC4)c3n1)C2=O, the activity change, negative = cytotoxicity was -19.6% [at 19 µM]. With CCCC(=O)OCC(COC(=O)CCC)OC(=O)CCC the Potency was “inactive”. With O=C(O)CC(=O)O the Potency was “inactive”. In the case of CCCCN(CCCC)CCC(O)c1cc2c(Cl)cc(Cl)cc2c2cc(C(F)(F)F)ccc12 (stereo not given), the Potency was “inactive”. With S=P(N1CC1)(N1CC1)N1CC1 the Potency was “inactive”. For CC1(C)C(=O)N(CO)C(=O)N1CO, the Potency was “inactive”. With Cc1cccc(N(C)C)c1 the Potency was “inactive”. With CCCCCCCCCCCCN(CCO)CCO the Potency was 68.3 µM (active). For CC1CCCNC1 (stereo not given), the Potency was “inactive”. For C1CC(COCC2CO2)CCC1COCC1CO1 (stereo not given), the Potency was “inactive”. For O=C(O)c1cccc(Cl)n1, the Potency was “inactive”. For C=CC/C=C/C/C=C/C/C=C/C, the Potency was “inactive”. In the case of CN(C)CCN1CCOCC1, the Potency was “inactive”. In the case of Nc1ncnc2c1ncn2[C@@H]1O[C@H](COP(=O)(O)O)[C@@H](O)[C@H]1O, the Potency was “inactive”. In the case of O=Nc1ccc(NO)cc1, the Potency was “inactive”. With C=CC(C)(CCC=C(C)C)OC(=O)/C=C/c1ccccc1 (stereo not given) the Potency was “inactive”. With COC(=O)C1=C(C)NC(C)=C(C(=O)OCCCN2CCC(c3ccccc3)(c3ccccc3)CC2)C1c1cccc([N+](=O)[O-])c1 (stereo not given) the Potency was 23.7 µM (active). With CC1=C(/C=C/C(C)=C/C=C/C(C)=C\C=O)C(C)(C)CCC1 the Potency was “inactive”. For CCc1c(C(=O)O)c(=O)cnn1-c1ccc(Cl)cc1, the Potency was “inactive”. For CCCCC(CC)COC(=O)c1ccc(O)cc1 (stereo not given), the Potency was “inactive”. For C=C1C(C)(C)[C@@]2(Cl)C(Cl)[C@]1(Cl)C(Cl)(Cl)C2(Cl)Cl (stereo not given in full), the Potency was “inactive”. For CCCCCCCCCC(=O)N(C)C, the Potency was “inactive”. In the case of NCCCC(O)(P(=O)(O)O)P(=O)(O)O, the Potency was “inactive”. In the case of S=C(SSSSSSC(=S)N1CCCCC1)N1CCCCC1, the Potency was 7.56 µM (active). For CC(C)(c1cc(Br)c(O)c(Br)c1)c1cc(Br)c(O)c(Br)c1, the Potency was “inactive”. For CN1[C@@H]2CC[C@H]1CC(OC(=O)C(CO)c1ccccc1)C2 (stereo not given in full), the Potency was “inactive”. In the case of O=C(O)Cc1ccc(OCCNC[C@H](O)c2ccccc2)cc1, the Potency was “inactive”. With CCN(CC)CCNc1ccc(CO)c2sc3ccccc3c(=O)c12 the Potency was 7.5 µM (active). For Cc1ccc(N)cc1O, the Potency was “inactive”. With CCCCNc1c(C(=O)OCC)c(C)nc2c1cnn2CC the Potency was “inactive”. For C/C=C/C(=O)Oc1c(CCCCCC(C)C)cc([N+](=O)[O-])cc1[N+](=O)[O-], the Potency was 21.7 µM (active). In the case of CS(C)(=O)=O, the Potency was “inactive”. Work on CCC(=O)CC(C)CC (stereo not given) yielded an activity change, negative = cytotoxicity of 5.84% [at 0.349 µM].
